Sampled rows, rich in hits. Any-hit rate of the full collection: about 10%.
ALDH1A1 block = qHTS Assay for Inhibitors of Aldehyde Dehydrogenase 1 (ALDH1A1); Aldehyde dehydrogenase 1A1 (Homo sapiens), P00352; Purified ALDH1A1, NADH fluorescence, propionaldehyde substrate; Potency, µM (doses to about 75.3 µM), without a hit: at the top dose activity, negative = inhibition, most hits filed as inhibitors; hit rate 7.3% among 220,000; AID 1030, 2008;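 also: potency is read from the fitted curve at half-maximal effect; plate controls were no enzyme wells and a reference inhibitor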
LMNA splice mod = qHTS Assay for Modulators of Lamin A Splicing. HeLa LMNA splicing GFP/RFP minigene ratio, 48 h. Potency, µM (titrated, usually from 46.1 µM), inactives show top-dose ratio change, negative = inhibition, most hits filed as inhibitors. hit rate 0.01% among 200,000. AID 1487, 2009; active = well fitted inhibition curve with a large enough effect in the signal ratio, with a control signal flat, not every such curve was filed as active; inconclusive = small, poorly fitted or top-dose-only effect, or effect the other way, or a change in a side signal; the % refers to the signal ratio; also: potency is read from the fitted curve at half-maximal effect
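Read-out is the ratio of GFP to DsRed2 object intensity, acquired by 488 nm laser-scanning cytometry on HeLa lamin A-EGFP minigene reporter cells. Compound incubation 48 hrs at 37 °C in Opti-MEM with 2% FBS; DMSO 0.5% final.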
HPGD block = qHTS Assay for Inhibitors of HPGD (15-Hydroxyprostaglandin Dehydrogenase) | 15-hydroxyprostaglandin dehydrogenase [NAD(+)] (Homo sapiens), P15428 | purified HPGD, NADH fluorescence kinetic, PGE2 substrate | Potency, µM, for the others: at the highest dose activity change, negative = inhibition, hits mostly inhibitors | AID 894, 2007 | hit rate 4.3% among 150,000; also: potency is read from the fitted curve at half-maximal effect
Target sequence (P15428 whole entry, looked up): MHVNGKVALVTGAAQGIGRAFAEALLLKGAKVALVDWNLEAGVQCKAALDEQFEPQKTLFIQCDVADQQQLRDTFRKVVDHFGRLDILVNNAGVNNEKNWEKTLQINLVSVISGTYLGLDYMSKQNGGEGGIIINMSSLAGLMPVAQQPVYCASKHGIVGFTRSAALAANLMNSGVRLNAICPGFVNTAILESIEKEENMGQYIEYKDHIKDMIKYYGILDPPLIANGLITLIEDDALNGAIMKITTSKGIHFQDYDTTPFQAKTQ
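NADH formation kinetics: reaction with 30 uM PGE2 and 1 mM NAD+ (final), 20 nM enzyme, Tris-HCl pH 8 with Tween 20, after 15 min compound preincubation at room temperature. Fluorescence change, last versus first of five reads.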
Luc counter = Counterscreen for Luciferase (Kinase-Glo TM) Inhibition; Kinase-Glo luciferase, ATP luminescence, 8 min; Potency, µM (top dose mostly 38.3 µM), inactives show top-dose activity change, negative = inhibition, hits mostly inhibitors; hit rate 0.28% among 200,000; active = well fitted inhibition curve with a large enough effect; inconclusive = small, poorly fitted or top-dose-only effect; also: potency is read from the fitted curve at half-maximal effect; nearly all actives have a fitted effect of over 60% in size
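Inhibition of Kinase-Glo luciferase light generation was assessed at 10 uM ATP in pH 7.2 imidazole buffer, with luminescence measured after eight minutes at ambient temperature.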
PNC assembly inh = High Content Assay for Compounds that inhibit the Assembly of the Perinucleolar Compartment; PC3M PTB-GFP, PNC prevalence imaging, 16 h; active compounds read low; activity change (PNC), negative = inhibition, % at 10 µM; hit rate 3.1% among 140,000;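 active = readout at or below -70, meaning at least 70% loss of cells showing the perinucleolar compartment, a nuclear body marking cancer cells; inconclusive = readout between -30 and a set limit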;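 also: plate controls were DMSO wells for no effect and camptothecin positive control wells for full effect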
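Compounds are pinned in duplicate onto adhered PC3M cells stably expressing GFP-tagged PTB and incubated 16 h at 37 C. Cells are then fixed, nuclei stained with Hoechst, and PNC-positive cells counted.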
IMPase inh = qHTS Assay for Identifying the Cell-Membrane Permeable IMPase Inhibitors. 120,000 tested, under 10 active. CHO-M1 cells, IP1 accumulation, HTRF TR-FRET ratio. Inositol monophosphatase 1 (Rattus norvegicus), P97697. AID 901, 2007. inhibition (IP1 accumulation), % at 46.1 µM; active = well fitted curve in the direction sought with a large enough effect in the signal ratio, not every such curve was filed as active; inconclusive = small, poorly fitted or top-dose-only effect, or a change in a side signal; inactive = no such curve, though single readings can be large or run the other way; the % refers to the signal ratio;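 also: cells stimulated with carbachol in lithium chloride buffer; plate controls were DMSO basal wells for no effect and reference inhibitor wells for full effect; higher means more IMPase inhibition seen as more IP1 and lower FRET ratio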
Target sequence (P97697 whole entry, looked up): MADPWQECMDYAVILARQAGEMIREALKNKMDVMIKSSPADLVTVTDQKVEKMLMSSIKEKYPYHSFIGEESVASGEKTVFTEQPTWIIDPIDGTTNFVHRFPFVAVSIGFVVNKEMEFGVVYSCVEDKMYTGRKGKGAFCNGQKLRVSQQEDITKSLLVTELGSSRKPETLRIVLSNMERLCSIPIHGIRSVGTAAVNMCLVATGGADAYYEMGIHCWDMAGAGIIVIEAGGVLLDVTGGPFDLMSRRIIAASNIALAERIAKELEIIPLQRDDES
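Measured: the HTRF emission ratio (665/620 nm) plus the 620 nm donor channel, each fitted to the Hill equation to give AC50. Cells were CHO-M1 given compounds up to 46 uM and a 30 min carbachol stimulation at 37C.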
* = called active by the depositor; ? = inconclusive; . = no result shown; [ ] = dose if it differs, or a comment. Unless noted, calls follow the shape of the dose curve; as a rule, active = well fitted inhibition curve with a large enough effect (not every such curve was filed as active); inconclusive = small, poorly fitted or top-dose-only effect, or another doubt; inactive = no such curve, though single readings can be large or run the other way. Unless noted, % is scaled to controls: 0 for no effect and ±100 for the full control effect.

SMILES	ALDH1A1 block	LMNA splice mod	HPGD block	Luc counter	PNC assembly inh	IMPase inh
CCC(C)C(=O)O[C@H]1C[C@@H](C)C=C2C=C[C@H](C)[C@H](CC[C@@H]3C[C@@H](O)CC(=O)O3)C21 (some centres undefined)	-3.5%	.	3.5%	0.9%	.	?
Cc1cc(=O)c2c(O)c3c(O)cc(=O)c4c3c3c(cc(O)c1c23)C(C)(C)C=4O	1.2%	.	-11.7%	-2.3%	.	.
O=C1[C@H]2[C@@H](C(=O)N1c1cccc3ccccc13)C1(C(=O)c3ccccc3C1=O)N1CCC[C@@H]21	11.2µM*	4.4%	-12.6%	9.8%	?	7.3
COc1ccc(Br)cc1CNC(=O)Cn1c(=O)c2cccn2c2ccc(F)cc21	.	3.3%[46 µM]	.	.	.	.
COc1cc(C(C)=O)ccc1OCC(O)CN1CCN(S(=O)(=O)c2ccccc2)CC1 (centres undefined)	28.2µM*	2.7%	-8.9%	5.6%	10.7	4.1
CC(C)c1nn2c(=O)cc(COC(=O)c3ccc(NC(=O)c4cccs4)cc3)nc2s1	.	-7.2%[46 µM]	.	.	.	.
O=c1c(-c2ccc(O)cc2)coc2cc(O)cc(O)c12	-7.7%	?	25.1µM*	-11.5%	.	6.3
Cc1ccc(-c2nnc(Nc3ccc(Br)cc3)c3ccccc23)cc1S(=O)(=O)N1CCN(C)CC1	.	4.3%[46 µM]	.	.	.	.
CC(C)(C)c1ccc(OCc2ccc(C(=O)N/N=C3\CC4CC=CC34)cc2)cc1 (centres undefined)	2.6%	?	-19.0%	0.1%	-27.4	3.5
O=C(NCc1ccc(Cl)cc1)NC1COc2ccccc2C1 (centres undefined)	.	5.8%[46 µM]	.	.	.	.
O=S(=O)(Nc1nccs1)c1cnc(Cl)c(Br)c1	?	0.5%	-12.7%	2.3%	-10.8	.
CCOC(=O)c1sc(N)c(C(=O)Nc2ccc(C)cc2C)c1C	10µM*	.	3.98µM*	-0.7%	.	.
Cc1noc(C)c1C(=O)N1CCC2(CCCN(c3ncccn3)C2)CC1	-2.6%	.	-16.9%	0.5%	.	.
O=S(=O)(c1ccccc1)N(C1=NCCS1)S(=O)(=O)c1ccccc1	8.91µM*	-0.4%	-2.3%	0.9%	?	8.2
CC(=O)Nc1ccc(S(=O)(=O)NC2(C(F)(F)F)C(=O)Nc3c2c(=O)n(C)c(=O)n3C)cc1 (centres undefined)	?	-9.8%	20µM*	-2.5%	?	6.2
OC1CC2CC[C@H](C1)N2CCCN1c2ccccc2Sc2ccc(Cl)cc21 (some centres undefined)	6.7%[13.5 µM]	.	-6.8%	-1.5%[7.66 µM]	.	.
CC(C)[C@@H](CC(=O)N[C@@H]1CCCC[C@H]1C(=O)N[C@H](CC(=O)N[C@@H](CCC(=O)O)CC(=O)O)Cc1ccccc1)NC(=O)C[C@H](Cc1ccccc1)NC(=O)[C@@H]1CNCC[C@H]1N	15.8%	.	-6.3%	2.0%	.	.
COc1cccc(NC(=O)C2CCCN(S(=O)(=O)c3cn(C(C)C)cn3)C2)c1 (centres undefined)	.	21.3%[46 µM]	.	.	.	.
COc1ccc(Cc2nnc(NC(=O)Cc3cccs3)s2)cc1OC	?	-3.7%	?	-3.8%	-100.0*	-9.7
Cn1c(SCC(=O)NCCN2C(=O)CSC2=O)nnc1-c1ccccc1	9.1%	-8.0%	2.6%	2.1%	-81.7*	.
COc1cc(/C=N/OCC(=O)NC2CCCCC2)ccc1OCc1ccccc1	22.4µM*	?	-22.5%	-1.2%	?	.
CCOC(=O)CCCCN(Cc1ccccc1F)S(=O)(=O)c1ccc(F)c(C(=O)Nc2cc(Cl)cc(Cl)c2)c1	.	-21.1%[46 µM]	.	.	.	.
CCOC(=O)c1[nH]c(C)c(C(=O)N2CCN(C(=O)c3ccco3)CC2)c1C	-4.7%	-8.5%	-6.7%	-1.2%	-100.0*	-6.8
O=c1c(CCc2ccccc2)nc2cnc(Oc3cccc(Cl)c3)nc2n1C[C@H]1CCCO1	?	.	-3.7%	-0.1%	.	.
C=C(C)C(=O)/C=C/CCC/C=C/C(=O)OCC	25.1µM*	.	-5.8%	-1.2%	.	.
SMILES	ALDH1A1 block	LMNA splice mod	HPGD block	Luc counter	PNC assembly inh	IMPase inh
COC(=O)c1ccc2c(c1)SC1=C(CCCC1=O)N2	3.8%	-5.6%	39.8µM*	-2.6%	23.1	24.8
NSc1nc(N)c2nc(-c3ccccc3)c(-c3ccccc3)nc2n1	14.1µM*	.	.	0.2%	.	.
O=C(c1ccc(-n2cccc2)cc1)N1CCOCC1	11.0%	1.4%	?	0.1%	-22.3	1.6
Cc1ccc(CN2C(=O)C(O)(CC(=O)c3ccc(C)cc3)c3ccccc32)cc1 (centres undefined)	.	.	.	.	.	5.3
Clc1cccc(CNc2ncnc3c2nc2n3CCCC2)c1	.	-9.8%[46 µM]	.	.	.	.
CC(=O)Nc1ncc2c(n1)CC(c1ccco1)CC2=O (centres undefined)	-12.4%	12.9%	-7.4%	6.9%	-29.5	-5.4
COc1ccc(NC(=O)c2ccccc2SC)cc1	?	.	.	-28.0%	.	.
CN(C)S(=O)(=O)c1ccc(C(=O)OCC(=O)NCc2ccco2)cc1	15µM*	-7.0%[46 µM]	.	2.1%	.	.
O=C(CSc1nc2ccccc2s1)NCc1ccc2c(c1)OCO2	14.1µM*	-17.9%	31.6µM*	-1.4%	7.3	.
CCOC(=O)c1c(-c2ccccc2)csc1NC(=O)CCN1CCOCC1	28.2µM*	?	-18.5%	-2.4%	28.9	.
Cn1c(SCC(=O)NCc2ccco2)nnc1-c1ccc(S(=O)(=O)N2CCOCC2)cc1	-15.9%	13.7%	-2.5%	0.2%	-100.0*	-1.3
COc1cccc(OCc2nnc(SCC(=O)N3c4ccccc4Sc4ccc(Cl)cc43)o2)c1	10µM*	?	-20.0%	-0.2%	-8.8	.
C/C=C(\C)C(=O)OC1[C@@H]2C=C3C4CC(=O)OC(c5ccoc5)[C@]4(C)CCC3[C@@](C)(C2=O)C(C(O)C(=O)OC)C1(C)C (some centres undefined)	-5.2%	.	2.1%	1.6%	.	.
Cc1cc2oc(=O)cc(CN3CCC(C)CC3)c2cc1Cl	20µM*	-3.1%	-23.2%	-0.2%	-6.9	3.1
O=C(O)[C@@H](O)[C@@H](O)[C@@H](O)[C@@H](O)c1nc2ccccc2s1	2.0%[13.5 µM]	.	3.55µM*	-5.7%[7.66 µM]	.	.
CCOc1cc(/C=C2/NC(=O)N(Cc3ccccc3F)C2=O)ccc1O	8.91µM*	6.1%	-10.7%	2.5%	-9.5	-2.2
Cc1[nH]n(-c2ccccc2)c(=S)c1C=NCCCN=Cc1c(C)[nH]n(-c2ccccc2)c1=S	3.98µM*	?	28.2µM*	4.4%	?	.
COc1cccc(CNC(=O)CN2C(=O)CSc3c2c(C)nn3-c2ccccc2)c1	.	-7.3%[46 µM]	.	.	.	.
Cc1cccc(-c2nc3nc(C)cc(NCc4ccccc4Cl)n3n2)c1	.	0.8%[46 µM]	.	.	.	.
O=C(Nc1ccc(Cl)cc1)c1ccc2oc(=O)n(Cc3ccccc3)c2c1	.	-3.9%[46 µM]	.	.	.	.
Cc1cccc(N2CCN(S(=O)(=O)c3ccc(-c4cnc(C5CC5)o4)cc3)CC2)c1C	.	3.2%[46 µM]	.	.	.	.
O=C(Cc1ccc(F)cc1)Nc1cccc(-c2cn3c(n2)SCC3)c1	-0.3%	?	.	9.6%	.	.
